The source of these data is paper PMC11062922 (Nature Chemical Biology, 2023).

Like-named read-outs stand apart in the source and are kept apart here.

Common to all, as to design: species or system human, MV4-11 + K-562 + COLO205 + SK-N-BE2 + OVCAR-8
Experiment [1] has as its system ADRBK1. To be noted: read-out: apparent Kd, compound concentrations: 100 nM and 1000 nM (sheet 'Samples'), n = 1.
For experiment [2], the system named is PIK3C3. Particulars: read-out: apparent Kd, compound concentrations: 100 nM and 1000 nM (sheet 'Samples'), n = 1.
The subject of experiment [3] is PIK3CB. Particulars: read-out: apparent Kd; compound concentrations: 100 nM and 1000 nM (sheet 'Samples'), CATDS: 0.86026286553543596; n = 1.
Experiment [4] deals with AKT1. To be noted: read-out: apparent Kd, compound concentrations: 100 nM and 1000 nM (sheet 'Samples'), n = 1.
Experiment [5] relates to BMPR1A. Particulars: read-out: apparent Kd; compound concentrations: 100 nM and 1000 nM (sheet 'Samples'), CATDS: 0.16431444601058101; n = 1.
Experiment [6] deals with CAMK4. Particulars: read-out: apparent Kd; compound concentrations: 100 nM and 1000 nM (sheet 'Samples'), CATDS: 0.11933253309467701; n = 1.
Experiment [7] deals with EGFR. Particulars: read-out: apparent Kd; compound concentrations: 100 nM and 1000 nM (sheet 'Samples'), CATDS: 0.109679225268286; n = 1.
Experiment [8] concerns ILK. To be noted: read-out: apparent Kd; compound concentrations: 100 nM and 1000 nM (sheet 'Samples'), CATDS: 0.116106966266716; n = 1.
For experiment [9], the system named is OPA1. To be noted: read-out: apparent Kd; compound concentrations: 100 nM and 1000 nM (sheet 'Samples'), CATDS: 0.52668483019397605; n = 1.
Experiment [10] concerns GSK3A. Particulars: read-out: apparent Kd; compound concentrations: 100 nM and 1000 nM (sheet 'Samples'), CATDS: 0.49410987745455298; n = 1.
Experiment [11] concerns MYLK3. Particulars: read-out: apparent Kd; compound concentrations: 100 nM and 1000 nM (sheet 'Samples'), CATDS: 0.30722908276371202; n = 1.
The subject of experiment [12] is AGK. To be noted: read-out: apparent Kd, compound concentrations: 100 nM and 1000 nM (sheet 'Samples'), n = 1.
For experiment [13], the system named is TP53RK. To be noted: read-out: apparent Kd; compound concentrations: 100 nM and 1000 nM (sheet 'Samples'), CATDS: 0.51387141429952199; n = 1.
Experiment [14] deals with AGPS. Particulars: read-out: apparent Kd; compound concentrations: 100 nM and 1000 nM (sheet 'Samples'), CATDS: 7.5383402334255403E-2; n = 1.
Experiment [15] deals with CDK9. To be noted: read-out: apparent Kd; compound concentrations: 100 nM and 1000 nM (sheet 'Samples'), CATDS: 8.3924043652499697E-2; n = 1.
Experiment [16] deals with CDKL5. Particulars: read-out: apparent Kd; compound concentrations: 100 nM and 1000 nM (sheet 'Samples'), CATDS: 0.33786107354204697; n = 1.
Experiment [17] concerns CSNK1A1. Particulars: read-out: apparent Kd; compound concentrations: 100 nM and 1000 nM (sheet 'Samples'), CATDS: 8.0672688589635194E-2; n = 1.
The subject of experiment [18] is CSNK1D. Particulars: read-out: apparent Kd; compound concentrations: 100 nM and 1000 nM (sheet 'Samples'), CATDS: 0.220619974671908; n = 1.
In experiment [19] the test system is CSNK1E. To be noted: read-out: apparent Kd; compound concentrations: 100 nM and 1000 nM (sheet 'Samples'), CATDS: 0.1850261885326; n = 1.
Experiment [20] relates to RAB14. Particulars: read-out: apparent Kd; compound concentrations: 100 nM and 1000 nM (sheet 'Samples'), CATDS: 7.5249376612815694E-2; n = 1.
In experiment [21] the test system is RIOK2. Particulars: read-out: apparent Kd; compound concentrations: 100 nM and 1000 nM (sheet 'Samples'), CATDS: 0.19530203573374799; n = 1.
For experiment [22], the system named is STK26. To be noted: read-out: apparent Kd; compound concentrations: 100 nM and 1000 nM (sheet 'Samples'), CATDS: 8.25311561999897E-2; n = 1.
In experiment [23] the test system is AKT2. Particulars: read-out: apparent Kd; compound concentrations: 100 nM and 1000 nM (sheet 'Samples'), CATDS: 8.2030939692010002E-2; n = 1.
The subject of experiment [24] is CDK17. To be noted: read-out: apparent Kd; compound concentrations: 100 nM and 1000 nM (sheet 'Samples'), CATDS: 6.2311196568293398E-2; n = 1.
Experiment [25] deals with CLK4. To be noted: read-out: apparent Kd; compound concentrations: 100 nM and 1000 nM (sheet 'Samples'), CATDS: 7.8018331182730397E-2; n = 1.
Experiment [26] concerns MAP2K1. Particulars: read-out: apparent Kd; compound concentrations: 100 nM and 1000 nM (sheet 'Samples'), CATDS: 7.0817886716783296E-2; n = 1.
For experiment [27], the system named is MAP2K2. Particulars: read-out: apparent Kd; compound concentrations: 100 nM and 1000 nM (sheet 'Samples'), CATDS: 8.1065909718248605E-2; n = 1.
Experiment [28] relates to MAPKAPK2. To be noted: read-out: apparent Kd; compound concentrations: 100 nM and 1000 nM (sheet 'Samples'), CATDS: 7.7313280603985193E-2; n = 1.
Experiment [29] relates to NNT. Particulars: read-out: apparent Kd; compound concentrations: 100 nM and 1000 nM (sheet 'Samples'), CATDS: 6.8216764859784895E-2; n = 1.
Experiment [30] relates to NQO1. To be noted: read-out: apparent Kd; compound concentrations: 100 nM and 1000 nM (sheet 'Samples'), CATDS: 0.112965714749218; n = 1.
In experiment [31] the test system is PIP4K2C. To be noted: read-out: apparent Kd; compound concentrations: 100 nM and 1000 nM (sheet 'Samples'), CATDS: 6.1582136800339998E-2; n = 1.
The subject of experiment [32] is PRKAG2. To be noted: read-out: apparent Kd; compound concentrations: 100 nM and 1000 nM (sheet 'Samples'), CATDS: 7.1492957845938399E-2; n = 1.
For experiment [33], the system named is TNIK. Particulars: read-out: apparent Kd; compound concentrations: 100 nM and 1000 nM (sheet 'Samples'), CATDS: 6.4996238797789693E-2; n = 1.
Experiment [34] concerns VDAC3. To be noted: read-out: apparent Kd; compound concentrations: 100 nM and 1000 nM (sheet 'Samples'), CATDS: 6.7332646365255294E-2; n = 1.

As for `Cc1cccc(Cn2ccn3c(=O)cc(N4CCOCC4)nc23)c1` [GSK2297542A], the potency estimated from few doses is 1.59 µM in experiment [1] (CATDS: 0.236668950824271), 0.886 µM in [2] (CATDS: 0.27683551604583601) and 0.0483 µM in experiment [3].
With `Cl.O=C(Nc1cccc(-c2nn3ncccc3c2-c2ccnc(Nc3cccnc3)n2)c1)c1c(F)cccc1F` [GSK312879A], the potency estimated from few doses is 1.64 µM in experiment [4] (CATDS: 0.123574579018809); 0.841 µM in experiment [5]; 1.8 µM in [6]; 2.31 µM in [7]; 1.95 µM in experiment [8]; 0.116 µM in experiment [9]. The potency estimated from few doses in experiment [2] (CATDS: 0.14677884590005799) is 1.07 µM.
Take `COc1ccc(C2=C(c3cn(C)c4ccccc34)C(=O)NC2=O)cc1` [RO0317257-000]: the potency estimated from few doses is 1.84 µM in experiment [1] (CATDS: 0.26872629517394703), 0.529 µM in [10] and 1.31 µM in experiment [11].
With `COC[C@@H](C)N[C@H]1CC[C@H](Nc2cc(-c3cccc(NCC4(C#N)CCOCC4)n3)c(Cl)cn2)CC1` [NVP-2], the results for the potency estimated from few doses in experiment [12] (CATDS: 0.48685778986675599) and in experiment [13] were 2.37 µM and 2.13 µM, respectively.
Take `c1cnn2ncc(-c3ccnc(NCCCN4CCOCC4)n3)c2c1` [GW683109X]: the potency estimated from few doses is 2.08 µM in experiment [14]; 1.29 µM in [15]; 0.0401 µM in [16]; 1.53 µM in [17]; 0.0822 µM in [18]; 0.118 µM in experiment [19]. The potency estimated from few doses in [20] was 2.1 µM; in [21], 0.105 µM; in experiment [22] it was 1.39 µM.
On to `Cc1nnc(-c2ccc(C)c(-c3ccc(C(=O)NCc4ccc(Cl)cc4)cc3)c2)o1` [GW708893X], for which the potency estimated from few doses is 1.82 µM in [12] (CATDS: 6.7196554082181503E-2); 2.38 µM in experiment [4] (CATDS: 5.9892362604304798E-2); 1.22 µM in [23]; 2.16 µM in experiment [24]; 1.34 µM in [25]; 1.63 µM in experiment [26]. The potency estimated from few doses is 1.25 µM in experiment [27]; 1.37 µM in experiment [28]; 1.76 µM in experiment [29]; 0.726 µM in [30]; 2.22 µM in experiment [31]; 1.59 µM in [32]. The figures for the potency estimated from few doses in experiment [33] and in experiment [34] were 1.96 µM and 1.81 µM, respectively.
